Screening results from PubChem.
Sfp inh: qHTS Assay for Inhibitors of Bacillus subtilis Sfp phosphopantetheinyl transferase (PPTase). 4'-phosphopantetheinyl transferase ffp (Bacillus subtilis), Q9F4F7. Potency, µM, most hits filed as inhibitors. Biochemical Sfp PPTase activity, qHTS. 3.5% of 310,000 active;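 also: the enzyme is Sfp with the accession as filed and its product quenches rhodamine fluorescence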
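After 15 min at room temperature with compound, 15 nM Sfp received 5 uM rhodamine-CoA plus 12.5 uM BHQ-2-ybbR (50 mM Hepes pH 7.6, 10 mM MgCl2). Rate came from the fluorescence difference over 30 min, ex 525/em 598 nm.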
L3MBTL1 inh: qHTS Assay for the Inhibitors of L3MBTL1 | Potency, µM (doses to about 57.1 µM), actives largely listed as inhibitors | 0.66% of 230,000 active | Lethal(3)malignant brain tumor-like protein 1 (Homo sapiens), Q9Y468 | AlphaScreen L3MBTL1–H3K9me1 peptide binding | AID 485360, 2010; also: nearly all actives have a fitted effect of over 60% in size
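AlphaScreen proximity signal between nickel-chelate acceptor and streptavidin donor beads (final 10 ug/mL) reports binding of 50 nM L3MBTL1 to 75 nM biotin-H3 K9me1 peptide; complex incubated with compounds 30 min at room temperature; cefsulodin titration as control.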
BAZ2B block: qHTS Assay for Inhibitors of BAZ2B; Bromodomain adjacent to zinc finger domain protein 2B (Homo sapiens), Q9UIF8; AlphaScreen BAZ2B-H3K14Ac peptide displacement; Potency, µM (titrated, usually from 114 µM), usual class: inhibitors; 4.4% of 360,000 active; AID 504333, 2011; also: nearly all actives have a fitted effect of over 60% in size
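BAZ2B 50 nM plus b-H3(5-23)K14Ac 50 nM, PBS pH 7.4/0.01% Tween-20, 30 min RT; compound added (max 110 uM), 30 min RT; streptavidin donor/Ni-chelate acceptor beads 10 ug/mL final, 20 min dark; AlphaScreen read.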
G9a block: qHTS Assay for Inhibitors of Histone Lysine Methyltransferase G9a; Histone-lysine N-methyltransferase EHMT2 (Homo sapiens), Q96KQ7; G9a H3K9 monomethylation, AlphaScreen, 2 h; Potency, µM (top dose mostly 102 µM), most hits filed as inhibitors; 8.8% of 350,000 active; also: nearly all actives have a fitted effect of over 75% in size
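Enzyme 20 nM + cpd, 15 min RT; add b-H3K9 pep 500 nM / SAM 20 uM; 2 h RT; anti-H3K9me1 Ab 0.5 ug/mL + SA donor / anti-rabbit acceptor beads 20 ug/mL each, 10 min; AlphaScreen read.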
JMJD2A Tudor: qHTS Assay for Inhibitors of JMJD2A-Tudor Domain; Lysine-specific demethylase 4A (Homo sapiens), O75164; AlphaScreen JMJD2A-Tudor / H3K4me3 peptide binding; Potency, µM (highest dose often 114 µM), hits mostly inhibitors; 4.4% of 390,000 active; AID 504339, 2011; also: nearly all actives have a fitted effect of over 50% in size
Target sequence (O75164 whole entry, looked up, the tested form may be a part): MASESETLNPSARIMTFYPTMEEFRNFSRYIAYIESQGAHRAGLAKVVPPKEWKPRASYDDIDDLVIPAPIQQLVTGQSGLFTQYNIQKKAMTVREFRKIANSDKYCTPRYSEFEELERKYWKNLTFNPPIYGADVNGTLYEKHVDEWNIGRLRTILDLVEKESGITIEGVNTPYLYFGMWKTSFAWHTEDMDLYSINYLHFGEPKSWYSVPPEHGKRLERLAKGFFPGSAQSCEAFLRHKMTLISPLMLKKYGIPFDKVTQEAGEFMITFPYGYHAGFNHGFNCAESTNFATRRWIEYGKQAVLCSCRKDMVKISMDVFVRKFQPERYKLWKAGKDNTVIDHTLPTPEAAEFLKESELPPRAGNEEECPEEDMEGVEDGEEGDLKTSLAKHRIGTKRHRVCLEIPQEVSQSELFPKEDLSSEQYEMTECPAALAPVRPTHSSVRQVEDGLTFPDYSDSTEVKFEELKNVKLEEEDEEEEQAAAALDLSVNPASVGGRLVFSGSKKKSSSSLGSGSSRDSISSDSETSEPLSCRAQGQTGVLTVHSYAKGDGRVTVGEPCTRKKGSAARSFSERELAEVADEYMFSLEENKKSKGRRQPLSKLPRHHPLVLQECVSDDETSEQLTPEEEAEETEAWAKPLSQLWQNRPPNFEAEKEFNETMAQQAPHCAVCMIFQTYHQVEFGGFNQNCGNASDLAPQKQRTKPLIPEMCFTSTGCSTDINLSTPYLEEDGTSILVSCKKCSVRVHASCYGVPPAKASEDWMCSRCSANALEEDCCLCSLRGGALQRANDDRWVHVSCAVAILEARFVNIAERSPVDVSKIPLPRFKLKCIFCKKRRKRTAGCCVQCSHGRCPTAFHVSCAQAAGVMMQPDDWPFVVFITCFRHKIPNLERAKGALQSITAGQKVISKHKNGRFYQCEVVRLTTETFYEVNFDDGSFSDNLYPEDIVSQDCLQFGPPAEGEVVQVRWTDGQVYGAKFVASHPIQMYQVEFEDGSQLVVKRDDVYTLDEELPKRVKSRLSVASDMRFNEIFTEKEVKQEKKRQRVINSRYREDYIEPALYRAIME
HP1b binding inh: HTS for Inhibitors of HP1-beta Chromodomain Interactions with Methylated Histone Tails | AlphaScreen HP1-beta / biotin-H3K9me3 peptide binding | AID 540317, 2011 | Potency, µM (doses to about 114 µM), most hits filed as inhibitors | Chromobox protein homolog 1 (Homo sapiens), P83916 | 0.56% of 390,000 active; also: nearly all actives have a fitted effect of over 70% in size
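Compound inhibition of the preformed complex between 50 nM HP1-beta and 50 nM biotinylated H3K9me3 peptide was read by AlphaScreen. Buffer was PBS pH 7.4 with 0.01% Tween-20. Incubations ran 30 min at room temperature, with 10 ug/mL donor/acceptor beads.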
Large screens that a line does not name were inactive; ! = repeats disagree. Shown are actives, neighbours in structure and some others; about 12% of the full set was active somewhere. Calls follow the shape of the dose curve; as a rule, active = well fitted curve in the direction sought with a large enough effect; inconclusive = small, poorly fitted or top-dose-only effect, or another doubt; inactive = no such curve, though single readings can be large; an effect the other way counts as inactive or inconclusive.

CCC1CCCCN1C(=O)COC(=O)c1cc(C)nc2ccccc12 (stereo unspecified)	none (no result: Sfp inh)
Clc1ccc(CN2CCN(c3ccccc3)CC2)cn1	none
c1ccc(COC2CCCN(Cc3nc(-c4cnccn4)no3)C2)nc1 (stereo unspecified)	Sfp inh inconclusive (no result: G9a block)
CCOC(=O)C1=C(C)N=c2s/c(=C/c3cccc([N+](=O)[O-])c3O)c(=O)n2C1c1ccc(OC)cc1OC (stereo unspecified)	Sfp inh 50µM, L3MBTL1 inh inconclusive, BAZ2B block 5µM, G9a block 7.1µM, JMJD2A Tudor 11µM, HP1b binding inh 7.1µM
O=C(COC(=O)c1ccc([N+](=O)[O-])o1)NC1CCCc2ccccc21 (stereo unspecified)	none (no result: Sfp inh, BAZ2B block, G9a block)
CC1=CN2C(=N)/C(=C/c3ccc(Sc4ccc(Cl)cc4)o3)C(=O)N=C2S1	none
COc1ccc(CC(=O)Oc2ccccc2Cl)cc1S(=O)(=O)N1CCOCC1	G9a block inconclusive (no result: Sfp inh)
CC(c1ccc(F)cc1)n1cc(S(=O)(=O)N2CCCC2)ccc1=O (stereo unspecified)	none (no result: Sfp inh)
Nc1cc(N)nc(SCC(=O)c2ccc3c(c2)NC(=O)CO3)n1	G9a block 35.5µM
COc1ccc(-c2nn(-c3ccccc3)cc2/C=C2/SC(=S)N(CCC(=O)O)C2=O)c(C)c1	BAZ2B block 50µM, G9a block 40µM, JMJD2A Tudor 25µM, HP1b binding inh inconclusive
Cc1occc1C(=O)N/N=C/C=C\c1ccccc1[N+](=O)[O-]	BAZ2B block inconclusive, G9a block inconclusive, JMJD2A Tudor 89µM
COc1ccc(C(=O)N2CCN(Cc3cc(OC)ccc3OC)CC2)cc1	Sfp inh inconclusive, BAZ2B block inconclusive, G9a block 32µM, JMJD2A Tudor 50µM, HP1b binding inh inconclusive
Cc1ccccc1C(=O)NNC(=O)c1cc(N)cc([N+](=O)[O-])c1	none
CCn1c(SCC(=O)NCC2CCCO2)nnc1-c1ccccc1OC (stereo unspecified)	none (no result: Sfp inh)
COc1cccc(Cn2c(=O)c(C)nc3cnc(N4CCN(C)CC4)nc32)c1	none (no result: L3MBTL1 inh, BAZ2B block, JMJD2A Tudor, HP1b binding inh)
O=C(CSc1n[nH]c(=O)[nH]c1=O)Nc1cccc(S(=O)(=O)N2CCOCC2)c1	none
O=C(CCN1C(=O)/C(=C\c2ccco2)SC1=S)Nc1ccc(C(=O)O)c(O)c1	Sfp inh 45µM, BAZ2B block 35µM, G9a block inconclusive, JMJD2A Tudor 56µM, HP1b binding inh inconclusive (no result: L3MBTL1 inh)
CN(C)c1ccc(/C=N/N2C(=S)SC(C)(C)C2N(O)C(=O)Nc2ccc([N+](=O)[O-])cc2)cc1 (stereo unspecified)	BAZ2B block inconclusive, JMJD2A Tudor 56.2µM, HP1b binding inh inconclusive
COc1ccccc1-c1nn2c(-c3cc(-c4ccccc4)n[nH]3)nnc2s1	none (no result: Sfp inh, L3MBTL1 inh, BAZ2B block, G9a block)
O=C(NN=C1CCCC1)c1ccccc1OCCOc1ccccc1	L3MBTL1 inh inconclusive
COc1ccccc1/C=C1\SC(=S)N(CCC(=O)Nc2ccc(C(=O)O)c(O)c2)C1=O	BAZ2B block 50µM, G9a block 50µM, JMJD2A Tudor inconclusive, HP1b binding inh inconclusive (no result: L3MBTL1 inh)
Cc1[nH]c2ccccc2c1C(=O)COC(=O)C1CC(O)CN1S(=O)(=O)c1ccc(Cl)cc1 (stereo unspecified)	JMJD2A Tudor 31.6µM (no result: Sfp inh)
Cc1cc(C)cc(C(=O)N2CC(=O)Nc3ccccc32)c1	BAZ2B block inconclusive (no result: L3MBTL1 inh)
Cc1ccc(CSc2cc(C)[nH]c(=O)n2)cc1	BAZ2B block 50µM (no result: L3MBTL1 inh)
CCO/C=C1/C(=O)N(CC)c2ccccc21	G9a block inconclusive
Cc1ccc(S(=O)(=O)N(C)CC(=O)N2CCOCC2)cc1	JMJD2A Tudor 79µM, HP1b binding inh inconclusive (no result: L3MBTL1 inh)
Cc1nn(CCCC(=O)N2CCc3ccccc3C2)c(=O)c2cc3sccc3n12	G9a block 79µM (no result: L3MBTL1 inh)
CC(=O)Nc1ccc(NC2=C(Cl)C(=O)c3ccccc3C2=O)cc1	L3MBTL1 inh inconclusive
COc1cc(C(=O)NCC(c2ccc(N(C)C)cc2)N2CCc3ccccc32)cc(OC)c1OC (stereo unspecified)	BAZ2B block 13µM, G9a block 18µM, JMJD2A Tudor 16µM, HP1b binding inh inconclusive (no result: Sfp inh, L3MBTL1 inh)
Fc1cnc(N2CCN(c3ccccc3)CC2)nc1N1CCN(c2ccccc2)CC1	Sfp inh inconclusive, BAZ2B block inconclusive, G9a block 50µM
COc1ccc2nc3cc(Cl)ccc3c(C#N)c2c1	G9a block 50µM
CCOc1ccccc1C(=O)N1CCC(c2nc3ccccc3o2)CC1	none (no result: Sfp inh, L3MBTL1 inh)
O=C(C1=C[C@@H](c2csc3ccccc23)C[C@@H](OCCCCO)O1)N1CCN(Cc2ccc3c(c2)OCO3)CC1	BAZ2B block inconclusive, G9a block inconclusive, JMJD2A Tudor inconclusive
